DT40 TDP1 CPT: DT40-hTDP1 cell growth loss with CPT; actives 12% (n = 420,000); chicken DT40 Tdp1-/-;hTDP1 cells + 20 nM CPT, ATP luminescence, 48 h; Potency, µM (doses to about 46.2 µM), for inactives: at the highest dose activity change, negative = growth inhibition, most hits filed as inhibitors; AID 686979; further: potency means the concentration at half of the fitted maximal effect; nearly all actives have a fitted effect of over 55% in size
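Chicken DT40 Tdp1-/- cells stably complemented with human TDP1 were seeded at 400 cells/well in medium containing 20 nM camptothecin, exposed to pin-transferred compounds, and grown at 37 °C for at least 48 hr. Viability was read as ATP luminescence.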
IL-1B inflam inh: inflammasome signaling inhibition, IL-1 beta readout; THP-1 LPS/ATP IL-1B secretion, AlphaLISA, 16 h; stronger effect = lower value; activity change, % at 57.5 µM; actives 4.7% (n = 360,000); in the data active means activity change below about -50%; inconclusive means mostly about -30% to -49%
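Secreted IL-1B measured by AlphaLISA bead assay after 16 h compound exposure of THP-1 cells; compounds (final up to 57.5 uM) added 1 h before LPS (250 ng/mL) and ATP (1.25 mM) stimulation; lower signal means less secretion.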
TDP1 cell noCPT: qHTS for Inhibitors of human tyrosyl-DNA phosphodiesterase 1 (TDP1): qHTS in cells in absence of CPT. actives 15% (n = 420,000). Potency, µM (series often up to 46.2 µM), without a hit: at the highest dose activity change, negative = growth inhibition, actives largely listed as inhibitors. DT40 Tdp1-/- hTDP1 cells, no CPT, ATP luminescence, 48 h; further: potency means the concentration at half of the fitted maximal effect; nearly all actives have a fitted effect of over 55% in size
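Luminescent ATP content (CellTiter-Glo) served as the growth readout. Knockout chicken DT40 cells expressing human TDP1 were exposed to compounds without camptothecin for a minimum 48 hr at 37 °C.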
ELG1 DNA repair: ELG1-dependent DNA repair inhibition | HEK293T ELG1-luciferase reporter, luminescence, 16 h; DNA damage induced by 5-fluorouridine | Potency, µM (doses to about 46.1 µM), for inactives: at the highest dose activity change, negative = inhibition, usual class: inhibitors | actives 2.3% (n = 330,000) | AID 504467; further: potency means the concentration at half of the fitted maximal effect; nearly all actives have a fitted effect of over 55% in size
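Reporter activity after DNA damage by 5-fluorouridine is monitored. Compound-treated cells incubate 16 hr at 37 °C, then ONE-Glo is added for 30 min before luminescence reading.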
VP16 counter: inhibits Gal4-VP16 luciferase reporter, ROR gamma counter-screen; Drosophila S2 Gal4-VP16 UAS-luciferase, luminescence, 20 h; Potency, µM (highest dose often 53.6 µM), for the others: at the highest dose activity, negative = inhibition, actives largely listed as inhibitors; actives 3.5% (n = 310,000); AID 2546;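 further: Gal4-VP16 expression switched on by copper sulfate through the metallothionein promoter; potency means the concentration at half of the fitted maximal effect; nearly all actives have a fitted effect of over 50% in size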
RORg inh: blocks mouse ROR gamma transcriptional activity | Drosophila S2 Gal4-RORgamma UAS-luciferase reporter, 20 h | Potency, µM (highest dose often 53.6 µM), without a hit: at the highest dose activity change, negative = inhibition, usual class: inhibitors | actives 5.4% (n = 310,000) | AID 2551; further: potency means the concentration at half of the fitted maximal effect; nearly all actives have a fitted effect of over 60% in size
Target sequence (P51450 whole entry, looked up, the tested form may be a part): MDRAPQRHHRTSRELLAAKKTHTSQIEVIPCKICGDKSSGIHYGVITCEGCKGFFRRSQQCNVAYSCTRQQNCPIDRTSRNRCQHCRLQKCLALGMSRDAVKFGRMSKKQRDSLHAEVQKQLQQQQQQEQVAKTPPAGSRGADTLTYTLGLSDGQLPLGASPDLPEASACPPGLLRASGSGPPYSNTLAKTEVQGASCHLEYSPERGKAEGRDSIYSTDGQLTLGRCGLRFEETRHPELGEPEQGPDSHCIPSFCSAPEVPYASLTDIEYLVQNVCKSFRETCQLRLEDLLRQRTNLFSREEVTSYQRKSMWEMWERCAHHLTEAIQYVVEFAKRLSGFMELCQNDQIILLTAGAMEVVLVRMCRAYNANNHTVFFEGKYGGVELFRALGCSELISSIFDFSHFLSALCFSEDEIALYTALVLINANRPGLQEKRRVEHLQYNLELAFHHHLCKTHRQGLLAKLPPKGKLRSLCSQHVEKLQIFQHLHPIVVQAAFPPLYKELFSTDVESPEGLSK
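Read-out: Photinus luciferase luminescence; inhibitors lower reporter signal. Insect Schneider cells with Gal4-ROR gamma fusion under metallothionein promoter, UAS reporter; 700 uM final copper sulfate induction, 20 hr, ambient temperature.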
An asterisk follows results filed as active; i = inactive; ? = inconclusive; / = not tested or not shown; [ ] = another dose, or the depositor's remark. Compounds with a hit are over-represented: about 21% of the library has one in this group of screens. Unless noted, the call rests on the fitted dose curve; in most records, active means well fitted curve in the direction sought with a large enough effect; inconclusive means small, poorly fitted or top-dose-only effect, or another doubt; inactive means no such curve, though single readings can be large; an effect the other way counts as inactive or inconclusive. On the % scale 0 is the no-effect control and ±100 the full control effect.

SMILES	DT40 TDP1 CPT	IL-1B inflam inh	TDP1 cell noCPT	ELG1 DNA repair	VP16 counter	RORg inh
OC1(c2cccnc2)CCN(Cc2ccc3c(c2)CN(Cc2cc4ccccc4s2)CCO3)CC1	-2%[9.04 µM]	/	16µM*	/	/	/
CC(=O)c1ccc(OCC(O)CN2CCN(c3ccc(F)cc3)CC2)cc1 (stereo unspecified)	?	-1	23µM*	?	3%	2%
CN(C(=O)CSc1nnc(-c2cccs2)n1C1CC1)C1CCS(=O)(=O)C1 (stereo unspecified)	4%	25	5%	0%	/	/
N#Cc1c(N(CC(=O)O)CC(=O)O)sc(C(=O)O)c1CC(=O)O	-4%	/	-22%	/	-8%	-1%
CCOC(=O)CN1C(=O)CCSc2ccc(Cl)cc21	-2%	41	-2%	12%	-4%	-2%
CN(Cc1ccccc1)C(=O)COC(=O)c1cc2ccccc2oc1=O	-14%	7	4%	0%	/	/
O=C1c2cc([N+](=O)[O-])cc3cc([N+](=O)[O-])cc(c23)C(=O)N1c1ccccn1	21µM*	-100*	18µM*	?	-101%	?
COc1ccccc1N1CCN(C2CCCN(C(=O)CCc3cnn(C)c3)C2)CC1 (stereo unspecified)	-9%	15	25%	-11%	-9%	-5%
C=C1CCN([C@H](C(=O)O)C(C)C)S(=O)(=O)c2ccccc21	3%	16	8%	/	/	/
CCCCN1C(=O)C(=O)N(CC(=O)Nc2ccc(OC(F)(F)F)cc2)C1=O	?	33	-19%	4%	/	/
CS(=O)(=O)Nc1cccc(-c2nc(Nc3ccncc3)c3ccccc3n2)c1	?	/	?	/	6%	?
CCN(Cc1cc2ccc(C)cc2[nH]c1=O)C(=O)c1ccncc1	/	/	/	10µM*	-8%	-25%
CN(C)c1cc[n+](/C(C(=S)Nc2ccc(SC(F)F)cc2)=C(/[O-])c2ccccc2)cc1	13µM*	-10	10µM*	-24%	-17%	?
CCn1c(C2CC(=O)N(Cc3ccccc3)C2)nc2ccccc21 (stereo unspecified)	-15%	-11	-8%	0%	0%	22%
COc1ccc(C2=Nc3ccccc3NC(=O)C2N(CCc2cc(OC)cc(OC)c2)C(C)=O)cc1 (stereo unspecified)	23µM*	?	?	/	/	/
CC1=CC(=Nc2c(C)n(C)n(-c3ccccc3)c2=O)C=CC1=O	/	/	/	-9%	-14%	-5%
COc1ccc(CCN2CN(S(=O)(=O)c3ccccc3)c3nc4ccccc4nc32)cc1OC	21µM*	-14	18µM*	-27%	-12%	-32%
C=CCc1ccc(OCCOCCOc2cccc3ccc(C)nc23)c(OC)c1	18µM*	-10	11µM*	?	-11%	-31%
OC[C@@H]1CN(CCN2CCOCC2)C[C@H](n2cnc3c(NC4CCC4)ncnc32)O1	-7%	9	7%	/	/	/
CCOC(=O)COc1ccc(S(=O)(=O)Nc2ccc(C)cc2)cc1	-3%	-8	-15%	4%	?	?
CN(C)c1ccc(C(=O)NCc2ccc3c(c2)CCN3C(=O)c2ccccc2)cc1	16µM*	/	?	/	/	/
Cc1ccccc1OCCN1C(=O)C(=O)c2cccc(C)c21	1.3µM*	-13	0.92µM*	10%	-25%	-4%
Nc1ccc(C(=O)N/N=C/c2cn(Cc3ccccc3)c3ccccc23)cc1	-10%	i	-19%	-20%	?	11µM*
Cc1ccc2c(c1)c1c3n2CC(=C2C(=O)OC(C)(C)OC2=O)NC3CCC1 (stereo unspecified)	21µM*	-1	21µM*	-15%	1%	40%
NC(=O)c1nn(-c2ccccc2)nc1NC(=O)CSc1nnnn1-c1ccc(Cl)cc1	?	-13	16µM*	?	-2%	42%
SMILES	DT40 TDP1 CPT	IL-1B inflam inh	TDP1 cell noCPT	ELG1 DNA repair	VP16 counter	RORg inh
CCN(CC)c1ccc2cc(NC(=O)CCC(=O)O)c(=O)oc2c1	-4%	74	1%	0%	1.3µM*	0.79µM*
O=C(O)CSc1cc(NS(=O)(=O)c2ccc(Cl)cc2)c2ccccc2c1O	4.6µM*	-84*	2.3µM*	?	?	-24%
COCCOc1ccc(C(F)(F)F)cc1NC(=O)COC(=O)Cc1c[nH]c2ccccc12	-23%	-3	2%	0%	/	/
CC(=O)c1cc2c(cc1N/C(=N/S(=O)(=O)c1ccc(Cl)cc1)c1ccc(F)cc1)OCO2	-4%	/	-4%	/	/	/
COC(=O)NNC(=O)C(C)Oc1ccc(Cl)cc1Cl (stereo unspecified)	-1%	37	-10%	7%	7%	9%
COc1ccccc1N1CCN(C(=O)c2ccc(C(C)(C)C)cc2)CC1	4.6µM*	-11	5.8µM*	-18%	-8%	-44%
COc1cccc([C@@H]2Oc3ccc(Br)cc3C[C@H]2OC(=O)N[C@H]2CCCc3ccccc32)c1	/	/	/	/	1%	-10%
CCNc1ncc2nc(C)c(=O)n(-c3ccc(OC)cc3)c2n1	?	/	2.1µM*	/	2%	-12%
O=C(O)c1cccc(NC(=O)c2ccc3c(c2)C(=O)N(CC2CCCO2)C3=O)c1 (stereo unspecified)	0%	-19	-6%	-2%	-30%	0.56µM*
COc1ccc(NC(=O)C2(C)Cc3c(-c4ccc(NC(C)=O)cc4)ccnc3O2)cn1 (stereo unspecified)	21µM*	?	?	/	/	/
O=S(=O)(c1ccc(Cl)cc1Cl)n1ccnc1	-5%	/	-14%	/	/	/
COc1ccc(C)cc1Nc1nc(-c2ccccc2O)nc2ccccc12	-14%	10	-8%	4%	-6%	1%
O=C(c1cccs1)N1CCCc2cc(NS(=O)(=O)c3ccc(F)cc3)ccc21	21µM*	/	-79%	/	/	/
[O]=[Bi][O][Bi]=[O]	0%	/	1%	/	-2%	28%[10 µM]
COCCNC(=O)C1CCN(C(=O)c2cc3sccc3n2Cc2ccc(Cl)cc2)CC1	5.2µM*	/	2.6µM*	/	/	/

From PubChem
